Consider one sequence from PMC7862700, “An all-to-all approach to the identification of sequence-specific readers for epigenetic DNA modifications on cytosine”.

Common to all, as to assay: DAPPL (digital affinity profiling via proximity ligation, sequencing); 10 mM Tris-HCl pH 7.5, 50 mM NaCl, 1 mM DTT, 4% glycerol, room temperature, 30 min; GST-TFs on glutathione beads, 16-mer random dsDNA library, 0.1% formaldehyde crosslink after washing; high values mean tight binding
Holding throughout (settings): protein: recombinant; tags: N-terminal GST; dsDNA, one strand shown

In one assay the target is T1, FLI1 (Homo sapiens, UniProt Q01543 1-452).
T1 sequence: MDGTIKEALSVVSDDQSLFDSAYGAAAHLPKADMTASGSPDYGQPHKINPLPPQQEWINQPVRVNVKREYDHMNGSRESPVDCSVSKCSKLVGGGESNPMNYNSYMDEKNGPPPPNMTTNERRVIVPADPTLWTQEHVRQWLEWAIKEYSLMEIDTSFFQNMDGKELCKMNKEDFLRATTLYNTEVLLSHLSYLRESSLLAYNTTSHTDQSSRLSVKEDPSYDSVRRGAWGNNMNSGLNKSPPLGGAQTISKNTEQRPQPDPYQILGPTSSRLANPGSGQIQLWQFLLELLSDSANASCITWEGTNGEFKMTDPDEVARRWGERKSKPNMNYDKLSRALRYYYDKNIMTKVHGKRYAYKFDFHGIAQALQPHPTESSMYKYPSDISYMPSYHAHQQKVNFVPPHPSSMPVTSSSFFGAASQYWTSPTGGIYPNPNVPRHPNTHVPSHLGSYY
Put shortly:
(§1)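 Beads coated with glutathione captured GST-fused human transcription factors that had been expressed in yeast, and the factors were then given DNA barcodes and pooled with a tag-only sample. The pools were incubated with 200 nmole of a random double-stranded 16-mer DNA library in Tris/NaCl/DTT/glycerol buffer for 30 min at room temperature, washed, crosslinked with 0.1% formaldehyde and proximity-ligated with BsaI/T4 ligase at 37 °C for 1 h. PCR amplification and Illumina NextSeq500 sequencing came last. Binding signal is each hexamer's read frequency for a factor divided by its frequency for the tag-only sample.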

A further assay concerns the target T2, GABPA (Homo sapiens, UniProt Q06546 1-454).
T2 sequence: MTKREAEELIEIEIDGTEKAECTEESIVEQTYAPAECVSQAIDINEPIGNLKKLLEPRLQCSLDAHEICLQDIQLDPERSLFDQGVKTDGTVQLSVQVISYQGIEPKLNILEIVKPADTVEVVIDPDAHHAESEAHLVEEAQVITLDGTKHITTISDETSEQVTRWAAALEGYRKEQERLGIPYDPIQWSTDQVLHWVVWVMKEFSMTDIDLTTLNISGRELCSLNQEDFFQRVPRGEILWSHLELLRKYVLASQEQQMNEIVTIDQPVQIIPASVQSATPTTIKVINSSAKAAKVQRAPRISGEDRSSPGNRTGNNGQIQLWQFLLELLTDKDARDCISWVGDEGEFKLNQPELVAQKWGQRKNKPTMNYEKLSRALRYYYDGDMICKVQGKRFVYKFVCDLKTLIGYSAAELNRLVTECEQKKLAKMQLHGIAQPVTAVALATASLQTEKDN
The method in brief: as §1

In a further assay the target is T3, ERG (Homo sapiens, UniProt P11308 1-479).
T3 sequence: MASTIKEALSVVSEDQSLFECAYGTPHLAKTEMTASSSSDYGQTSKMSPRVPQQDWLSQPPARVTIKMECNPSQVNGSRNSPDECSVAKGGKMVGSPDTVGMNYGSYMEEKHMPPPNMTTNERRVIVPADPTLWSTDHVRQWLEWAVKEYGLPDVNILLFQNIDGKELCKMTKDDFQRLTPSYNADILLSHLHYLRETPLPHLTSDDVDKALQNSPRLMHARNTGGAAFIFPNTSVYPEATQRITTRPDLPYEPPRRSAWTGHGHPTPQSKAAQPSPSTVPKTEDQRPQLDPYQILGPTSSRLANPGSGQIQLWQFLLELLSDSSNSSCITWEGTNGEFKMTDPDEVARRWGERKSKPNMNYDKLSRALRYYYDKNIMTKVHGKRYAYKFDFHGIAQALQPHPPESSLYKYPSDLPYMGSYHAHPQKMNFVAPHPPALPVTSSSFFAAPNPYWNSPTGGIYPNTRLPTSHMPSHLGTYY
Put shortly:
as §1

The target in a further assay is ELF1 (Homo sapiens, UniProt P32519 1-619). The method in brief: as §1
Sequence of ELF1 (P32519 whole entry): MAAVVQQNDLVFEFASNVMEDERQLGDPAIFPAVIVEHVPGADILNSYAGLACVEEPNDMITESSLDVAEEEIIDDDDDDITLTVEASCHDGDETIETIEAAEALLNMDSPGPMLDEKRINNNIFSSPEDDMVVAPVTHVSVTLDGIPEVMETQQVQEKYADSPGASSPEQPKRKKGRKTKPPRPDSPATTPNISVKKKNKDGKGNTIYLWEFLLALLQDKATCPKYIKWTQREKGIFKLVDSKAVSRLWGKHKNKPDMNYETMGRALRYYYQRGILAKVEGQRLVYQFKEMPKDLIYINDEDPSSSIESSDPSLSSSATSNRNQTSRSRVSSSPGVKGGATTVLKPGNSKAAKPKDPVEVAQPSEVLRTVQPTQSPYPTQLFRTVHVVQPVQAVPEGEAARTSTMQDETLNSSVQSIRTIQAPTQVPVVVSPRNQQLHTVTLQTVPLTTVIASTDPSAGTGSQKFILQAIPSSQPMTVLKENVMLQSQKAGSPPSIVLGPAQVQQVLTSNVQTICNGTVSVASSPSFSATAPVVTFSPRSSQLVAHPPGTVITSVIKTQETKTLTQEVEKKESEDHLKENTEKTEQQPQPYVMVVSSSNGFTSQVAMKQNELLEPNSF
Another assay concerns the target SPI1 (Homo sapiens, UniProt P17947 1-270). The method in brief:
as §1

For another assay, the target named is T4, FEV (Homo sapiens, UniProt Q99581 1-238).
T4 sequence: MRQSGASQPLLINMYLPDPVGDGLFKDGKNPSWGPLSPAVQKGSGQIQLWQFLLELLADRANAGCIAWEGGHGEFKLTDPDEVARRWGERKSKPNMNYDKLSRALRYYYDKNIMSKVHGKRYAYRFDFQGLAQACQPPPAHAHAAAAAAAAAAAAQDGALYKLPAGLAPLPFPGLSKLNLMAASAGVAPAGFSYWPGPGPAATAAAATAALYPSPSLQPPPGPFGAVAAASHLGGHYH
Put shortly: as §1

A further assay addresses ETV5 (Homo sapiens, UniProt P41161 1-510). The method in brief: as §1
The target of a further assay is T5, SPIC (Homo sapiens, UniProt Q8N5J4 1-248).
T5 sequence: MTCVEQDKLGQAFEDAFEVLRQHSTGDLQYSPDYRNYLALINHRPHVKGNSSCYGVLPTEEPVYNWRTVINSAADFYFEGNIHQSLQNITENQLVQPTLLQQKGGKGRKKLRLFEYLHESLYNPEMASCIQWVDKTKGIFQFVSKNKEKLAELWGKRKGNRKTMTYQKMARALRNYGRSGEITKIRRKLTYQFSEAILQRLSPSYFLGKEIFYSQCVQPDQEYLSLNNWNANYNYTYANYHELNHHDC
The method in brief:
as §1

In the next assay the target is ELF4 (Homo sapiens, UniProt Q99607 1-663). The method in brief:
as §1

The target of a further assay is ETV1 (Homo sapiens, UniProt P50549 1-477). The method in brief: as §1
Sequence of ETV1 (P50549 whole entry): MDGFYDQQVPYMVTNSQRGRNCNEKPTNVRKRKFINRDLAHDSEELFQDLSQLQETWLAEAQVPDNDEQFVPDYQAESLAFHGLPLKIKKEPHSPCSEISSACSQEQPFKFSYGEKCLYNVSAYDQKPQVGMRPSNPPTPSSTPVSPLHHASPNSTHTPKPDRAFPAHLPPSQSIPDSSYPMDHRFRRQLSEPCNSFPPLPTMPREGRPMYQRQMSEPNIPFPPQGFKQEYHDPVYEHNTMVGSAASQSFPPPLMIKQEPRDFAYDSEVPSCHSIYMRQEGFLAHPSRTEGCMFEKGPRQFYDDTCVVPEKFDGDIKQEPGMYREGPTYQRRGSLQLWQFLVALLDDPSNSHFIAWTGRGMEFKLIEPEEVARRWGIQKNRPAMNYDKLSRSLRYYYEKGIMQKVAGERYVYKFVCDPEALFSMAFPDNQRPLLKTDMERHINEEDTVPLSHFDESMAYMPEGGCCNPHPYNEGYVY
Another assay addresses T6, ETS2 (Homo sapiens, UniProt P15036 1-469).
T6 sequence: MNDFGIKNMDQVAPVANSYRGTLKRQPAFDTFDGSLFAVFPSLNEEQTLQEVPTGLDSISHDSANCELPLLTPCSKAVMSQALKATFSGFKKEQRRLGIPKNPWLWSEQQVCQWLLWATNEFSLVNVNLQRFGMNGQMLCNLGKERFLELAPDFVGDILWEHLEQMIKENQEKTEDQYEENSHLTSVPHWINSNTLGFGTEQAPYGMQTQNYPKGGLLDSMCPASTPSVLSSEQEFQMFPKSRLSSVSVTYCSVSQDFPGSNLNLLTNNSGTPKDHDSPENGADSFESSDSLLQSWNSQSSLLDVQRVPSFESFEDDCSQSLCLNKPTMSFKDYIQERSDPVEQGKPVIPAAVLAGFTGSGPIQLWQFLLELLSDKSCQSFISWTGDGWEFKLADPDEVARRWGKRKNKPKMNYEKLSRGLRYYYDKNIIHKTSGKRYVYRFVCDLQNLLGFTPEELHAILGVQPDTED
Put shortly:
as §1

The target in the next assay is T7, ETV3 (Homo sapiens, UniProt P41162-2 1-143).
T7 sequence: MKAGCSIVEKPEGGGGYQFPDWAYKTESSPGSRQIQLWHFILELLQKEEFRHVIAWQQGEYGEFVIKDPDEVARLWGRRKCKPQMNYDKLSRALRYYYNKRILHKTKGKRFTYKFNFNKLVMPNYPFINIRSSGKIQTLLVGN
Put shortly:
as §1

Sequence of ETV5 (P41161 whole entry): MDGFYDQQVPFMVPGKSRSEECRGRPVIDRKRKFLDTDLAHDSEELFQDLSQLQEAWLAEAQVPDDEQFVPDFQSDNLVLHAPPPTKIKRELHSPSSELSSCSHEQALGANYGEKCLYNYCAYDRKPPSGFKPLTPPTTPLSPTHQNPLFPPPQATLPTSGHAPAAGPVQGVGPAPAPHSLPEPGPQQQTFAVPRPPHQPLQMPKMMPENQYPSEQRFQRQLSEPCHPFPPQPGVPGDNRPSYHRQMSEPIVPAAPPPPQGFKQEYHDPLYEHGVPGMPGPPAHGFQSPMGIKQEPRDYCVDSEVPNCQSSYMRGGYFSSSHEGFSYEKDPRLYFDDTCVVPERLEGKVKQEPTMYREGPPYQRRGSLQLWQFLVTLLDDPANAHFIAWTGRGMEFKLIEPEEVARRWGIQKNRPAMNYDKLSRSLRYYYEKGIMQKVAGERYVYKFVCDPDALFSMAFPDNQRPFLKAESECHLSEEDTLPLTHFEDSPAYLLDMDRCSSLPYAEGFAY
Sequence of ELF4 (Q99607 whole entry): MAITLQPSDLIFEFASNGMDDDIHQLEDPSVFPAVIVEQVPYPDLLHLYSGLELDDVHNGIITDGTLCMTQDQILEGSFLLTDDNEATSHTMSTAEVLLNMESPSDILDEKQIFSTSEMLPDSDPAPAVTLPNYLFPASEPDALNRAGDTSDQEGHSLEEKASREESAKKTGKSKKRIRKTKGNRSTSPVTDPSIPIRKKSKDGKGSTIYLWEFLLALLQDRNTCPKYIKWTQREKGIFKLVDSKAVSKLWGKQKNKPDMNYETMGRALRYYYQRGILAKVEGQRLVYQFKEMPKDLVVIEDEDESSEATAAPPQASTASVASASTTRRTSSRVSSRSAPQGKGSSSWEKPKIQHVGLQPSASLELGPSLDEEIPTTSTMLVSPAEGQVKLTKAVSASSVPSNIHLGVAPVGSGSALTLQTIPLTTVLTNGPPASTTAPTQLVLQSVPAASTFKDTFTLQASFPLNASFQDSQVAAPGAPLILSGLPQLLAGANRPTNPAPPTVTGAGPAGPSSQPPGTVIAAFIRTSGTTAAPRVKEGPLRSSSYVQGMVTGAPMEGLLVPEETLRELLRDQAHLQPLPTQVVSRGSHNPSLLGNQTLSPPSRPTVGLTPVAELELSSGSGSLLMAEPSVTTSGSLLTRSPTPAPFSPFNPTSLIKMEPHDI

In the case of GGCCCC, the binding signal with FLI1 was 1.02 fold enrichment (6-mer frequency, TF over GST control); with GABPA, 1.03 fold enrichment (6-mer frequency, TF over GST control); in the assay with ERG it was 1.04 fold enrichment (6-mer frequency, TF over GST control); with ELF1 it was 1.02 fold enrichment (6-mer frequency, TF over GST control); in the assay with SPI1, 1.03 fold enrichment (6-mer frequency, TF over GST control); with FEV, 1.06 fold enrichment (6-mer frequency, TF over GST control). The binding signal with ETV5 was 1.02 fold enrichment (6-mer frequency, TF over GST control); in the assay with SPIC, 1.01 fold enrichment (6-mer frequency, TF over GST control); in the assay with ELF4, 1 fold enrichment (6-mer frequency, TF over GST control); in the assay with ETV1, 1.03 fold enrichment (6-mer frequency, TF over GST control); in the assay with ETS2, 1.03 fold enrichment (6-mer frequency, TF over GST control); in the assay with ETV3, 1.05 fold enrichment (6-mer frequency, TF over GST control).
